# Assay outcomes (PubChem BioAssay)
# Sampled rows, rich in hits. Any-hit rate of the full collection: about 19%.
# Pf growth 48h = P. falciparum growth inhibition at 48 hours (one generation). P. falciparum luciferase growth in erythrocytes, 48 h. Potency, µM (series often up to 28.7 µM), for the others: top-dose activity change, negative = inhibition, most hits filed as inhibitors. 5.9% of 310,000 active; note: potency is the fitted concentration of half-maximal effect; % is set by controls: 0 for no effect and ±100 for the full control effect
#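 Luminescence readout; reporter = integrated firefly luciferase in P. falciparum. RBC culture at 2% hematocrit, 0.1% parasitemia final, 37 C/5% CO2; decreased signal taken as growth inhibition.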
# Shiga inhibitor = blocks Shiga toxin action in Vero cells | 9.2% of 290,000 active | AID 2315 | inhibition, % at 38.7 µM | Vero cells, Shiga toxin protein synthesis inhibition reporter; in the data active = inhibition mostly above about 28%, no sharp cut-off; inactive = mostly below about 43%; note: 0% is about no effect
# Cycloheximide cs = affects cycloheximide protein synthesis inhibition readout, counter-screen; cell reporter, cycloheximide protein synthesis inhibition counterscreen; max response, %; 12% of 300,000 active; in the data active = max response mostly above about 13%, no sharp cut-off; inactive = mostly below about 14%; note: read at 38.3 µM for the half of the compounds with a filed dose; 0% is about no effect
# SARS PLpro yeast = blocks SARS-CoV papain-like protease in a yeast assay; S. cerevisiae expressing SARS-CoV PLpro, growth rescue; Potency, µM (series often up to 32.9 µM), without a hit: at the top dose activity, positive = growth rescue, hits mostly activators; 0.19% of 330,000 active; AID 485353; calls by dose curve; note: potency is the fitted concentration of half-maximal effect; 0% is about no effect; nearly all actives have a fitted effect of over 55% in size
# AMA1 RON2 block = disrupts binding of P. falciparum AMA1 to RON2 | Potency, µM (highest dose often 58.2 µM), for inactives: at the top dose activity change, negative = inhibition, most hits filed as inhibitors | AlphaScreen AMA1-biotinylated RON2 peptide binding | AID 720542 | 0.2% of 360,000 active;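 note: potency is the fitted concentration of half-maximal effect; 0% = vehicle wells and -100% = peptide control; nearly all actives have a fitted effect of over 45% in size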
#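 AMA1 (3D7) with his tag at 25 nM final met compounds first, then biotinylated RON2 peptide at 25 nM; detection used donor plus acceptor beads, 10 µg/mL apiece, read by AlphaScreen after 30 min at room temperature.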
# Pf growth 96h = P. falciparum growth inhibition at 96 hour, primary screen for plastid delayed-death inhibitors; 6.9% of 320,000 active; Potency, µM (doses to about 28.7 µM), for inactives: at the highest dose activity change, negative = inhibition, usual class: inhibitors; P. falciparum luciferase reporter growth, 96 h; note: potency is the fitted concentration of half-maximal effect; % is set by controls: 0 for no effect and ±100 for the full control effect
#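 Two parasite generations (96 h, 37 C, 5% CO2) of compound exposure in infected erythrocytes (0.05% parasitemia, 2% hematocrit). Luciferase-reporter P. falciparum; decreased luminescence indicates inhibited growth, aimed at apicoplast-acting delayed death.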
# An asterisk follows results filed as active; i = inactive; ? = inconclusive; · = not tested or not shown. Unless noted, calls come from the whole dose curve; as a rule, active = well fitted curve in the direction sought with a large enough effect; inconclusive = small, poorly fitted or top-dose-only effect, or another doubt; inactive = no such curve, though single readings can be large; an effect the other way counts as inactive or inconclusive.
SMILES,Pf growth 48h,Shiga inhibitor,Cycloheximide cs,SARS PLpro yeast,AMA1 RON2 block,Pf growth 96h
O=C(COC(=O)c1ccc(Cl)nc1)Nc1ccc(S(=O)(=O)N2CCCC2)cc1,-20%,-19,0,-35%,-4%,?
COc1cccc(CNC(=O)c2ccc(CS(=O)Cc3ccccc3Cl)o2)c1 (centres undefined),·,·,·,·,-7%,·
Cc1cc(C)n(-c2ccc(C(=O)Nc3ccc(S(=O)(=O)N(C)C)cc3)cc2)n1,15µM*,-10,-6,29%,-14%,?
O=P(O)(COc1ccccc1)COc1ccccc1,7%,-4,-2,-2%,-6%,13µM*
CCOc1ccc(N(C)S(=O)(=O)c2ccc(C)c(C(=O)NCc3ccccc3OC)c2)cc1,12µM*,·,·,0%,-5%,9.3µM*
Cc1ccc(C(=O)N2CC(C)OC(C)C2)c(Cl)c1 (centres undefined),·,63,8,26%,3%,3.7µM*
COc1ccc(C2=C(c3ccccc3)OC(OC)c3cc(F)ccc32)cn1 (centres undefined),·,·,·,·,-3%,·
CCCc1ccc(C(=O)NNc2ccccc2F)cc1,66%,77*,20*,-2%,-9%,47%
COC(=O)[C@]1(CC(C)C)N[C@H](c2ccc(-c3ccc(Cl)c(Cl)c3)cc2)[C@@H]2C(=O)N(C)C(=O)[C@@H]21,7.4µM*,·,·,1%,-12%,4.7µM*
O=C(Nc1cccnc1)c1ccc2ccccc2c1O,65%,39*,33*,-29%,5%,0.47µM*
C/C(=N\O)C(C)(C)Nc1cccc(Br)c1,11%,-2,1,-2%,6%,33%
CC[C@@H](C(=O)[C@@H](C)[C@@H](O)[C@H](C)CCc1ccc(C)c(O)c1C(=O)O)[C@H]1O[C@](CC)([C@H]2CC[C@](O)(CC)[C@H](C)O2)C[C@@H]1C,0.093µM*,9,5,-29%,0%,?
CNc1nc(-c2ccc(S(=O)(=O)N3CCCCC3)cc2)cs1,?,·,·,-7%,-2%,?
Cc1csc(CNc2ncnc3ccc(-c4c(C)noc4C)cc23)c1,·,7,11,·,·,·
CN(C)S(=O)(=O)c1cccc(NC(=S)NC2CCCCC2)c1,-10%,-11,-1,1%,-7%,1%
CCC(C)NC(=O)CCC(=O)Nc1ccc2nc(N3CC(C)CC(C)C3)cc(C)c2c1 (centres undefined),9.3µM*,21,13,0%,-2%,5.9µM*
CNC(=O)CSCc1cnn(-c2ccccc2)c1-n1cccc1,·,41,10,6%,-12%,?
Cc1ccc(N/N=C(\C#N)C(=O)c2ccsc2)cc1,?,55,21*,-3%,-27%,90%
Cc1cc(Cl)ccc1OCCCC(=O)N1CCOCC1,40%,71*,37*,-4%,15%,·
COc1ccc(O)c(CNn2c(-c3ccc(Br)cc3)nc3ccccc3c2=O)c1,9.3µM*,23,14,-5%,10%,-11%
COc1ccc(C(=O)NCCCn2nc(C)cc2C)cc1S(=O)(=O)N1CCOCC1,-19%,·,·,-1%,6%,-4%
Cc1ccc2oc(Nc3nc(-c4ccccc4)cc(=O)[nH]3)nc2c1,?,3,11,0%,27%,0.83µM*
Cn1c(O)c(N=NC(=O)CNC(=O)c2ccco2)c2ccccc21,-1%,-9,-1,15%,-6%,47%
COc1ccccc1C(=O)NCCC(=O)N1CCCCCCC1,?,·,·,-2%,20%,6%
O=C(Nc1ccncc1)Nc1ccc(Cl)cc1,5.2µM*,42,33*,-3%,7%,28%
SMILES,Pf growth 48h,Shiga inhibitor,Cycloheximide cs,SARS PLpro yeast,AMA1 RON2 block,Pf growth 96h
NS(=O)(=O)c1ccc(NC(=S)NNC(=O)CCC(=O)Nc2ccccc2Cl)cc1,11%,-11,-2,-4%,120%,18%
CC#CCN1c2ccccc2[C@]23C[C@@H](C(=O)OC)N(C(=O)NCCBr)C2=NC(C(=O)OC)=C(C(=O)OC)[C@H]13,·,·,·,·,-2%,·
O=C(N/N=C\C=C\c1ccc2c(c1)OCO2)C1COc2cc3ccccc3cc2O1 (centres undefined),0%,-16,-3,-4%,1%,5%
COc1ccc(-c2cc(C(=O)Nc3cc(OC)c(OC)c(OC)c3)no2)cc1OC,77%,-14,1,?,5%,?
Cc1cccc(NC(=O)CSCC(=O)Nc2cc(Cl)ccc2N2CCN(C)CC2)c1,?,-8,-2,-2%,3%,?
Cc1cc(C)n2c(NC3CCCCC3)c(CC(C)C)nc2n1,·,·,·,·,28%,·
Cc1ncc(CN2CCN(C(C)C)C(CCO)C2)s1 (centres undefined),30%,-9,-1,0%,24%,-24%
NNC(=O)COc1ccc(-c2n[nH]c(C(F)(F)F)c2-c2ccc(Br)cc2)c(O)c1,9.3µM*,11,-3,-1%,31%,8.3µM*
CN(C)C(=O)CSc1nnc(-c2cccnc2)n1-c1ccccc1,·,19,1,0%,8%,?
Cc1ccc(C)[n+](CC(=O)c2ccc(-c3ccccc3)cc2)c1,9.3µM*,-6,-2,-1%,-16%,-6%
N#Cc1ccc(/C=C/C(=O)c2ccco2)cc1,25%,26,6,-63%,5%,-16%
COc1ccccc1C(=O)Nc1ccnn1C1CCN(C(=O)c2ccoc2C)CC1,15%,13,15*,1%,8%,?
Cn1c(=O)c(C#N)c(-c2ccc(F)cc2)c2cc(C(=O)c3cc(Cl)cc(Cl)c3O)cnc21,?,10,5,-18%,-7%,?
O=C(NCCCN1CCCC1=O)Nc1ccc(Cl)cc1,·,·,·,·,14%,·
CCOC(=O)C(Cc1ccnnc1)=NO,·,·,·,·,-9%,·
COc1ccc(/C=N/Nc2nc(=O)[nH]nc2C)cc1OC,?,66*,33*,-2%,86%,?
Cc1cc(C(=O)Cn2nc(C(=O)O)c3ccccc3c2=O)c(C)n1-c1cccc(C(F)(F)F)c1,2%,-18,-1,0%,-1%,11%
O=C(CCC(=O)c1cccs1)NCc1cccc(C(F)(F)F)c1,5%,·,·,-6%,10%,12%
COc1cccc(-n2c(N)c(C(=O)Nc3c(C)n(C)n(-c4ccccc4)c3=O)c3nc4ccccc4nc32)c1,?,-11,1,0%,-6%,-23%
O=C1NC(c2ccc(Br)cc2)=N/C1=C/c1ccco1,89%,63*,41*,-5%,7%,?
Nc1nc(NCCCN2CCOCC2)nc(Nc2cccc(F)c2)c1[N+](=O)[O-],-14%,-1,5,0%,0%,?
c1ccc(Cn2c(SCCN3CCOCC3)nnc2-c2cccnc2)cc1,·,31,15,-2%,-16%,10µM*
O=C(COc1ccc(/C=N/NC(=O)c2cc3ccccc3o2)cc1Cl)Nc1ccccc1,10µM*,62*,47*,-3%,3%,7.4µM*
